# Measurements as given in PubChem BioAssay (Tox21).
# Several values for one entry are separate records, joined by “and”; a condition that tells them apart may be missing. Equal values may be shown once. Records with an inconclusive call do not appear. The source holds several records for some structures; these can differ, active in one and inactive in another. Activity calls are given as the source filed them. Calls follow the shape of the dose curve; as a rule, active = well fitted cell-killing curve with a large enough effect in the repeat runs (not every such curve was filed as active); inconclusive = weak or mixed curves, or effect the other way; inactive = no such curve, though single readings can be large or run the other way.
# Assay: qHTS assay to identify small molecule antagonists of the farnesoid-X-receptor (FXR) signaling pathway - cell viability counter screen (AID 743221); also: nearly all actives have a fitted effect of over 50% in size
# Conditions: FXR-bla HEK293T viability, CellTiter-Glo luminescence, 16 h; series mostly up to 62.6 µM; activity change, negative = cytotoxicity: at the top concentration
# Description: National Center for Advancing Translational Sciences [NCATS]
# NIH Chemical Genomics Center [NCGC]
# U.S. Environmental Protection Agency [EPA]
# National Institutes of Environmental Health Sciences [NIEHS]
# National Toxicology Program [NTP]
# U.S. Food and Drug Administration [FDA]
# The farnesoid-X-receptor (FXR), a nuclear hormone receptor, is highly expressed in liver, intestine, kidney and adrenal cortex. Natural ligands of FXR are the bile acids (Cholic acid, Chenodeoxy cholic acid etc). FXR is an important regulator of diverse metabolic pathways, including the bile acid homeostasis, lipid and glucose metabolisms. FXR regulates the expression of target genes by binding either as a monomer or as a heterodimer with the retinoid X receptor (RXR). Numerous studies have reported that FXR exerts protective function during cholestasis, diabetes, liver regeneration, and cancer. To identify compounds that inhibit FXR signaling, GeneBLAzer FXR-UAS-bla HEK 293T cell line (Invitrogen, Carlsbad, CA) containing a beta-lactamase reporter gene under the control of a UAS response element was used to screen the Tox21 10K compound library. The cytotoxicity of the Tox21 compound library against the FXR-bla cell line was tested in parallel by measuring the cell viability using CellTiter-Glo assay in the same wells.
# Tox21 Assay Protocol Summary:
# FXR-bla cells were dispensed at 5000 cells/5uL/well in 1536-well black wall/clear bottom plates using a Multidrop Combi (Thermo Fisher Scientific, Waltham, MA) dispenser. After the assay plates were incubated at 37 C and 5% CO2 for 5 h, 23 nL of compounds dissolved in DMSO, positive controls or DMSO only was transferred to the assay plate by a Pintool station (Kalypsys, San Diego, CA), followed by addition of 1 uL Chenodeoxycholic acid (50 uM, final concentration in the wells). The assay plates were incubated at 37C for 16 h. After 1 uL of LiveBLAzerTM B/G FRET substrate was added using a Bioraptr Flying Reagent Dispenser (FRD) workstation (Beckman Coulter, Indianapolis, IN), the plates were incubated at room temperature for 2 h, and fluorescence intensity was measured by an Envision plate reader (PerkinElmer, Shelton, CT). For cell viability readout that measures cytotoxicity, 4uL/well of CellTiter-Glo reagent was added into the assay plates using a Bioraptr FRD. After 30 min incubation at room temperature, the luminescence intensity in the plates was measured using a ViewLux plate reader (PerkinElmer).
# % is scaled to controls: 0 for no effect and ±100 for the full control effect; potency is read from the fitted curve at half-maximal effect.
Structure (SMILES),"activity change, negative = cytotoxicity",Potency
COP(=S)(OC)Oc1ccc([N+](=O)[O-])cc1Cl,-12.6% (inactive),–
c1cc2ccc3cccc4ccc(c1)c2c34,-3.98% [at 81.1 µM] (inactive),–
Nc1ccc([N+](=O)[O-])cc1[N+](=O)[O-],9.09% (inactive),–
COc1c(C(C)(C)C)cc([N+](=O)[O-])c(C)c1[N+](=O)[O-],10.3% (inactive),–
C=CC(=O)NCNC(=O)C=C,6.29% (inactive),–
CC1(C)CCC(Cc2ccc(Cl)cc2)C1(O)Cn1cncn1 (stereo not given),-5% (inactive),–
CCC(Br)(CC)C(=O)NC(N)=O,5.63% (inactive),–
CC(C)=CCOc1c2occc2cc2ccc(=O)oc12,-11.5% (inactive),–
CCOP(=O)(OCC)O/C(=C/Cl)c1ccc(Cl)cc1Cl,0.746% (inactive),–
CC(c1ccc(O)cc1)(c1ccc(O)cc1)c1ccc(O)cc1,-17.2% (inactive),–
II,-2.51% (inactive),–
COc1cc(Cl)c(OC)cc1Cl,1.14% (inactive),–
Clc1cc(C(Cl)(Cl)Cl)cnc1Cl,-0.458% (inactive),–
CCOP(=S)(OCC)SCSCC,6% (inactive),–
CCOC(=O)CBr,-5.91% [at 81.1 µM] (inactive),–
COCC(C)N(C(=O)CCl)c1c(C)csc1C (stereo not given),-0.0931% (inactive),–
C=CC[C@]1(O)CC[C@H]2[C@@H]3CCC4=CC(=O)CCC4=C3C=C[C@@]21C,0.827% (inactive),–
O=C(CCl)c1ccc(Cl)cc1Cl,–,inactive and 29.8 µM (active)
CN(N=O)c1ccc([N+](=O)[O-])cc1,-4.29% (inactive),–
CCOP(=S)(OCC)Oc1cc(Cl)c(Br)cc1Cl,-0.345% (inactive),–

Structure (SMILES),"activity change, negative = cytotoxicity",Potency
C=C(C#N)CCC#N,14% (inactive),–
O=C(C(Cl)(Cl)Cl)C(Cl)(Cl)Cl,5.06% [at 81.1 µM] (inactive),–
C=CC(=O)OC(C)(C)C,-8.59% (inactive),–
CC(=O)CCC(C)=O,1.51% [at 81.1 µM] (inactive),–
Cc1c(F)c(F)c(COC(=O)C2C(/C=C(\Cl)C(F)(F)F)C2(C)C)c(F)c1F (stereo not given),-10.5% (inactive),–
CCOP(=S)(Oc1ccc([N+](=O)[O-])cc1)c1ccccc1 (stereo not given),-2.83% (inactive),–
CC(C)(Cl)[N+](=O)[O-],7% [at 81.1 µM] (inactive),–
c1ccoc1,9.65% (inactive),–
CC1C(=O)C[C@]2(C(C)C)C[C@H]12 (stereo not given in full),-2.97% (inactive),–
CCCCNP(N)(N)=S,-3.01% (inactive),–
CCCCOC(=O)c1ccccc1C(=O)OCc1ccccc1,4.73% (inactive),–
CCCCCC[N+](=O)[O-],14% [at 81.1 µM] (inactive),–
c1ccc(CN2CCNCC2)cc1,-0.918% [at 232 µM] (inactive),–
CCC(Cl)CCl (stereo not given),4.28% [at 81.1 µM] (inactive),–
c1ccc(C2CC2)c(OCC2=NCCN2)c1,2.94% (inactive),–
O=NN1CCCCCC1,-11% (inactive),–
C=CCN1CC[C@]23c4c5ccc(O)c4O[C@H]2C(=O)CC[C@@]3(O)[C@H]1C5,2.38% (inactive),–
CCCCCCCCCC(=O)O[C@H]1CC[C@H]2[C@@H]3CCC4=CC(=O)CC[C@@H]4[C@H]3CC[C@]12C,7.48% (inactive),–
CCOC(=O)[C@]1(c2ccccc2)Oc2ccccc2[C@@H]1N,-18% (inactive),–
NC(=O)CI,12.1% [at 81.1 µM] (inactive),–
